Laboratory results from the supplement of paper PMC6411743.
± gives the standard deviation of the averaged measurements. Of roughly 6,200 targets only a part is listed; those with the largest changes were picked by preference.

Compound: Nc1ncnc2c1ncn2[C@@H]1O[C@H](COP(=O)(O)OP(=O)(O)NP(=O)(O)O)[C@@H](O)[C@H]1O [adenylyl imidodiphosphate]
Assay: NP40-soluble protein abundance relative to vehicle (solubility fold change) (ratio); higher = more soluble protein in presence of AMP-PNP
In short: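 Across three independent experiments, values are fold changes against the detergent-processed vehicle for each replicate, based on vsn-normalised intensities. The samples were Jurkat crude lysate treated with eight concentrations (0.1 to 10 mM) for 10 min at room temperature and then 3 min at 37 °C. Lysate was solubilised with 0.8% NP40 and benzonase, ultracentrifuged, and the supernatant analysed by TMT-labelled LC-MS/MS.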

Chain of UniProt O95630 (O95630 whole entry): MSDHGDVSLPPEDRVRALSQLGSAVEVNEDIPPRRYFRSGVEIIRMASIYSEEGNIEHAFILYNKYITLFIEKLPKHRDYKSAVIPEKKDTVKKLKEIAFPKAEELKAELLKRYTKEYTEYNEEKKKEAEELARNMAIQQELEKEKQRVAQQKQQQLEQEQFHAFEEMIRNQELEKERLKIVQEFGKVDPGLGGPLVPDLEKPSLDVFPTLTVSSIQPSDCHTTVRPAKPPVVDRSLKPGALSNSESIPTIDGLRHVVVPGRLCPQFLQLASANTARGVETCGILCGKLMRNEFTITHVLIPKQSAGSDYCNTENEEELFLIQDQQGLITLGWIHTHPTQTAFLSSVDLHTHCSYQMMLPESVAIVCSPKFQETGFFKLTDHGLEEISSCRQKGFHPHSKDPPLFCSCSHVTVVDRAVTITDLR
Chain of UniProt P17096 (P17096 whole entry): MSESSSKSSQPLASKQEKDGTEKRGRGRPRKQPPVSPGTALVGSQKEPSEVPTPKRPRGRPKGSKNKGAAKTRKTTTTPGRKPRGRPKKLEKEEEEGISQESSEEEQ
Chain of UniProt O75368 (O75368 whole entry): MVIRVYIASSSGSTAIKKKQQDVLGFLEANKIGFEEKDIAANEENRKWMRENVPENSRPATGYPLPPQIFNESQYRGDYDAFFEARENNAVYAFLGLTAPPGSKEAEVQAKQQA
Chain of UniProt Q05048 (Q05048 whole entry): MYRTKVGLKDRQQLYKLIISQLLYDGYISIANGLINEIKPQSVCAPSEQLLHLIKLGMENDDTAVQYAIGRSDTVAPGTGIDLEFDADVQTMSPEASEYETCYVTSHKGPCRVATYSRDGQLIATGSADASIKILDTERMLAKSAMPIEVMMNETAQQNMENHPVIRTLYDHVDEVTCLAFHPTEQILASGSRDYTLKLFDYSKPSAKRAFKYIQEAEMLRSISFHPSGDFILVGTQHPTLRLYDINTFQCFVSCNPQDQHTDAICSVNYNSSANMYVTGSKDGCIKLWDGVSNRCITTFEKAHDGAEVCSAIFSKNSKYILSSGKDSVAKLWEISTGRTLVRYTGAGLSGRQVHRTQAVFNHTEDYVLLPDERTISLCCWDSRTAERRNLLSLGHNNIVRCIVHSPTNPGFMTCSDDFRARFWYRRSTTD
Chain of UniProt Q08945 (Q08945 whole entry): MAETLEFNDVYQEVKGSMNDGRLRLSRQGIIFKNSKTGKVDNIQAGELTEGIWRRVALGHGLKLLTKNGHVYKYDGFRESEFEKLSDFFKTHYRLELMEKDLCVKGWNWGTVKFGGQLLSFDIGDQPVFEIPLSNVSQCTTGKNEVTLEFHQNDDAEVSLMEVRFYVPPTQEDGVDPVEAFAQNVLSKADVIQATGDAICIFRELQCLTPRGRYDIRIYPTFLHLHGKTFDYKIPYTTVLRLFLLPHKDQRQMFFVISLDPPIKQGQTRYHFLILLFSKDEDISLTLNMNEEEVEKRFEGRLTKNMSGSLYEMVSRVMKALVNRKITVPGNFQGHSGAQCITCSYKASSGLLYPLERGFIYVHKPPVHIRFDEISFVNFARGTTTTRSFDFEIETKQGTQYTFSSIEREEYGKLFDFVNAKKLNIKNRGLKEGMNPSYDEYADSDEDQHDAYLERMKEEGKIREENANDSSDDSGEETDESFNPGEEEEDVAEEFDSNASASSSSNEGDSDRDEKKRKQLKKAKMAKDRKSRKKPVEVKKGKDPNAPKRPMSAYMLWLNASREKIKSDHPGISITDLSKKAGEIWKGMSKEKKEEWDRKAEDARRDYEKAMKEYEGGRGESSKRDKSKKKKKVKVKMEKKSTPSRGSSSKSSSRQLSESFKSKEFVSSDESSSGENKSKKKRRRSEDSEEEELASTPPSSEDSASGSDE
Chain of UniProt P10515 (P10515 whole entry): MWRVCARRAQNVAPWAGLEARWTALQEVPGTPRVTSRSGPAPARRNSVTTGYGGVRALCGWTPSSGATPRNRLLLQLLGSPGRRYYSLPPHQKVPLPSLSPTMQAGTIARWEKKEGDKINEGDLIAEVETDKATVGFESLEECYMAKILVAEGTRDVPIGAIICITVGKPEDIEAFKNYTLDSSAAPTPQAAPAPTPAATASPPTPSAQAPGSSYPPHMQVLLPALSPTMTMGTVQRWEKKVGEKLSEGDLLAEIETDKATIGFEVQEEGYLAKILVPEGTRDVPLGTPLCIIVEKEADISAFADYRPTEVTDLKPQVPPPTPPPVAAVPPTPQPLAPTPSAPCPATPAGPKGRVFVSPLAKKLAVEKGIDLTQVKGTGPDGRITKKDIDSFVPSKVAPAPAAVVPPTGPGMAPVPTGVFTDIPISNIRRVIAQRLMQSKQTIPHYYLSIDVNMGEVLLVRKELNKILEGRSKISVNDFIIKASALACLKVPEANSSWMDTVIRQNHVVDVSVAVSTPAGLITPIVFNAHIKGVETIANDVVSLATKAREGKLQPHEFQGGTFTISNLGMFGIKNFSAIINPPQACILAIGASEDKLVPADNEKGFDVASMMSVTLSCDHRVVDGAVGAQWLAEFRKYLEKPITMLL
Chain of UniProt Q01081 (Q01081 whole entry, looked up, other chains not shown): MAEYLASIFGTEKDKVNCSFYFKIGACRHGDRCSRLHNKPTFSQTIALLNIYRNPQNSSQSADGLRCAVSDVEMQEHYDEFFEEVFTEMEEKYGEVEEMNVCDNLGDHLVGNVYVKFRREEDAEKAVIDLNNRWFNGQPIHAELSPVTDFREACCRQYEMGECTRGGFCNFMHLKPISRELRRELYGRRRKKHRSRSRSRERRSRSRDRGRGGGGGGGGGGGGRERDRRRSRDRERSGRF
Chain of UniProt O75367 (O75367 whole entry): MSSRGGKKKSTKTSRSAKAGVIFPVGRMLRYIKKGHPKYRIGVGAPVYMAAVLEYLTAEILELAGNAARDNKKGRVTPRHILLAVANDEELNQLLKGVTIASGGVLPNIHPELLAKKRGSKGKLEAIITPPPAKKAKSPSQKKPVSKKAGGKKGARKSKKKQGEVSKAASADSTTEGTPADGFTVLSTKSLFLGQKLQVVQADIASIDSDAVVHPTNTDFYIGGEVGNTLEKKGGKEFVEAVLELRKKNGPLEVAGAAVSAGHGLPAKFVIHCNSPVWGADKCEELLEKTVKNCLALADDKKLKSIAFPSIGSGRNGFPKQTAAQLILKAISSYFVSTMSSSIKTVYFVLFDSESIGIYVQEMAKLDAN
Chain of UniProt Q00013 (Q00013 whole entry): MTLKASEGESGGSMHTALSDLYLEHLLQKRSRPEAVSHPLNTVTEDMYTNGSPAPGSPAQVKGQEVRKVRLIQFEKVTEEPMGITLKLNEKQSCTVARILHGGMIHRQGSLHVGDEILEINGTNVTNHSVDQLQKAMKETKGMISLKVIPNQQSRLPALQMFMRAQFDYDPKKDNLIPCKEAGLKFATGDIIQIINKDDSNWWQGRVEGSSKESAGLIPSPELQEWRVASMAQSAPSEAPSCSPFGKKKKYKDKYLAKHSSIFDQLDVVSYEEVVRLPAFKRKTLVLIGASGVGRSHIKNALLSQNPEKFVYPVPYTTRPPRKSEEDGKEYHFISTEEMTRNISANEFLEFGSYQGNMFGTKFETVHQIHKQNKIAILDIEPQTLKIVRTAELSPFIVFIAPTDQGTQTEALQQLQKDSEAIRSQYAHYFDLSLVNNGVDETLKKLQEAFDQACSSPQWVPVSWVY
Chain of UniProt P53384 (P53384 whole entry): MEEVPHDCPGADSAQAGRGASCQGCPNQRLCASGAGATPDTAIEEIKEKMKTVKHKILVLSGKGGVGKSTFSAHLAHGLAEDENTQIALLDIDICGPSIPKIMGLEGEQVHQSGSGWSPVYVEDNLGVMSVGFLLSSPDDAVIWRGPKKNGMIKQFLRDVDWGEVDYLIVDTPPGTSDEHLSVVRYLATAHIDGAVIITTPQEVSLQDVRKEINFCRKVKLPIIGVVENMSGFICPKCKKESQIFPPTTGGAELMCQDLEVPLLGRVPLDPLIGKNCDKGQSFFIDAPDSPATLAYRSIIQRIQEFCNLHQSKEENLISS
Chain of UniProt P43686 (P43686 whole entry): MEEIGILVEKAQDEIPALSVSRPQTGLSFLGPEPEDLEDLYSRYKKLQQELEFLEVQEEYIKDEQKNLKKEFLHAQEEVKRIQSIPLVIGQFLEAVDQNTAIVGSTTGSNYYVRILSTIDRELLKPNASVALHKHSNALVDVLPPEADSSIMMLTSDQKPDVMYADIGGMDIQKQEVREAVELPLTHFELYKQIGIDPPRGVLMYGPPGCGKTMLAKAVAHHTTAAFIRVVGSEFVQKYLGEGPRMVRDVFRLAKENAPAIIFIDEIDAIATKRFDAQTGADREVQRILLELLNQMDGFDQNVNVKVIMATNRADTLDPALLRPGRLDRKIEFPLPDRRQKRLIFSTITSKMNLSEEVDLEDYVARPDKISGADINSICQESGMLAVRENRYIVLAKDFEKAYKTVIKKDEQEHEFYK
Chain of UniProt O76003 (O76003 whole entry): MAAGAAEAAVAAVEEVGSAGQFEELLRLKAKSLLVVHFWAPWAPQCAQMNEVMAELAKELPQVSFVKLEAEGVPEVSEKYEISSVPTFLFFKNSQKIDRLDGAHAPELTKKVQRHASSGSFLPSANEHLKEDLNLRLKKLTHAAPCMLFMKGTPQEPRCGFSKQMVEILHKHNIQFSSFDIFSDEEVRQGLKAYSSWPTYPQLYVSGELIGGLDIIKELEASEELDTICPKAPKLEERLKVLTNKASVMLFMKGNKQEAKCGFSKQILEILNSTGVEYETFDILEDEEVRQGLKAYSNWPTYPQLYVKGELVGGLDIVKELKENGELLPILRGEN

Target	NP40-soluble protein abundance (concentration: 1mM)	NP40-soluble protein abundance (concentration: 2mM)	NP40-soluble protein abundance (concentration: 4mM)	NP40-soluble protein abundance (concentration: 6mM)	NP40-soluble protein abundance (concentration: 8mM)	NP40-soluble protein abundance (concentration: 10mM)
UniProt O75367|O75367-2|O75367-3	1.01 ± 0.066	1 ± 0.055	1.05 ± 0.075	1.15 ± 0.034	1.26 ± 0.092	1.44 ± 0.049
SSRP1 (UniProt Q08945)	1.05 ± 0.053	1.07 ± 0.03	1.13 ± 0.045	1.35 ± 0.055	1.47 ± 0.058	1.73 ± 0.1
P0DN76|Q01081 (UniProt Q01081+P0DN76)	1.04 ± 0.065	1.06 ± 0.083	1.12 ± 0.05	1.29 ± 0.099	1.47 ± 0.18	1.51 ± 0.18
PSMC4 (UniProt P43686)	0.906 ± 0.041	0.921 ± 0.06	0.885 ± 0.08	0.871 ± 0.079	0.866 ± 0.082	0.859 ± 0.1
ARID4A (UniProt P29374)	1.06 ± 0.053	1.07 ± 0.039	1.07 ± 0.036	1.03 ± 0.031	1.01 ± 0.032	1.07 ± 0.033
DLAT (UniProt P10515)	0.959 ± 0.23	0.904 ± 0.2	0.904 ± 0.31	0.877 ± 0.31	0.899 ± 0.27	0.923 ± 0.31
GLRX3 (UniProt O76003)	1.04 ± 0.026	1.02 ± 0.011	0.99 ± 0.027	0.9932 ± 0.0036	0.989 ± 0.031	0.976 ± 0.055
CSTF1 (UniProt Q05048)	0.9781 ± 0.0088	0.931 ± 0.075	1 ± 0.015	1 ± 0.015	1.069 ± 0.0036	1.02 ± 0.046
VASP (UniProt P50552)	1.02 ± 0.03	1.09 ± 0.078	1.03 ± 0.033	1.01 ± 0.015	0.999 ± 0.046	0.9961 ± 0.0094
SH3BGRL (UniProt O75368)	0.939 ± 0.027	0.966 ± 0.028	0.888 ± 0.013	0.937 ± 0.031	0.907 ± 0.015	0.897 ± 0.033
MPP1 (UniProt Q00013)	1.01 ± 0.015	0.964 ± 0.035	1.01 ± 0.028	0.978 ± 0.028	1.01 ± 0.048	0.986 ± 0.034
UniProt P17096|P17096-2	1.01 ± 0.076	1.19 ± 0.19	1.12 ± 0.047	1.29 ± 0.057	1.31 ± 0.088	1.74 ± 0.29
UniProt O95104|O95104-3|O95104-2	1.1 ± 0.033	1.22 ± 0.083	1.26 ± 0.039	1.34 ± 0.14	1.39 ± 0.071	1.46 ± 0.063
UniProt P53384|P53384-2	0.979 ± 0.025	0.969 ± 0.057	1 ± 0.031	0.982 ± 0.022	0.97 ± 0.014	0.96 ± 0.063
STAMBP (UniProt O95630)	1.02 ± 0.02	0.993 ± 0.012	0.995 ± 0.03	0.984 ± 0.018	0.964 ± 0.033	0.948 ± 0.06
